# According to the supplement of paper PMC6805474:
# Experiments:
# [1] = system: Schistosoma mansoni schistosomula (NMRI); assay: phenotypic severity score (0-4); higher = more antischistosomal effect, active = 2 or more; conditions: 10 µM
# [2] = system: Schistosoma mansoni schistosomula (Liberian); assay: drug effect (1 - score/DMSO control score) (fraction); higher = more antischistosomal effect, active = 0.5 or more; extreme values may be limits of the assay; conditions: 10 µM
# How it was run: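 Schistosomula of the Liberian strain of Schistosoma mansoni were mechanically transformed from cercariae, pre-incubated for at least 12 h, and placed at 50 per well in flat-bottom 96-well plates with Medium 199 containing 5% FCS. Compounds were tested in duplicate at 10 µM at 37 °C and 5% CO2, alongside wells holding 0.1% DMSO. Parasites were scored visually at 10× after 24, 48 and 72 h on a quarter-point scale running from 3 (normal) to 0 (dead). Drug effect came from the mean test-well score relative to the mean DMSO-well score, with negative values set to zero and plates accepted only when the DMSO wells averaged at least 2.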
# [3] = system: Schistosoma mansoni schistosomula (LE); assay: XTT viability relative to DMSO control; higher = more viable (less active); conditions: 72 h; 10 µM
# Description: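 XTT/PMS was then added for a further 24 h (72 h total) and A450 was read. % viability = (sample - heat-killed control)/(DMSO control - heat-killed control) x 100, from duplicate wells in two independent experiments.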
# 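Wherever phenotypic severity score (0-4) is given: visual microscopic scoring of shape, motility and density changes versus 0.5% DMSO solvent controls, one point per descriptor, degeneracy or death scored 4, mean of duplicate wells.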
Structure (SMILES),phenotypic severity score ([1]; 24 h),phenotypic severity score ([1]; 48 h),phenotypic severity score ([1]; 72 h),drug effect ([2]; 24 h),drug effect ([2]; 48 h),drug effect ([2]; 72 h),XTT viability [3]
c1csc(-c2cnc3sc(NCC4CCOCC4)nn23)c1,0 (inactive),0 (inactive),0 (inactive),0.182 (inactive),0.55 (active),0.345 (inactive),
Cc1ccc(C(=O)Nc2ccc(S(=O)(=O)O)c3cc(S(=O)(=O)O)cc(S(=O)(=O)O)c23)cc1NC(=O)c1cccc(NC(=O)Nc2cccc(C(=O)Nc3cc(C(=O)Nc4ccc(S(=O)(=O)O)c5cc(S(=O)(=O)O)cc(S(=O)(=O)O)c45)ccc3C)c2)c1,0 (inactive),0 (inactive),0 (inactive),0.15 (inactive),0.297 (inactive),0.389 (inactive),
c1ccc(-c2cc(N3CCCCC3)c3ccccc3n2)nc1,1 (inactive),0 (inactive),1 (inactive),0.15 (inactive),0.243 (inactive),0.389 (inactive),
OCCc1ccc(Nc2nccc(-c3nnc4ccccn34)n2)cc1,0 (inactive),1 (inactive),4 (active),0.2 (inactive),0.556 (active),0.562 (active),
CC(=O)Nc1ccc(NC(=O)c2cc(-c3cc(Cl)ccc3O)[nH]n2)cc1,0 (inactive),0 (inactive),0 (inactive),0.227 (inactive),0.15 (inactive),0.127 (inactive),
NC(CC(=O)c1ccc(Cl)cc1Cl)C(Cl)(Cl)Cl (centres undefined),0 (inactive),0 (inactive),0 (inactive),0.0455 (inactive),0.1 (inactive),0.158 (inactive),
COc1cc(C2=NCCN2)cc2cc(-c3ccc(C4=NCCN4)cc3)oc12,0 (inactive),0 (inactive),0 (inactive),0.1 (inactive),0.027 (inactive),0.0303 (inactive),
Cc1ccc2oc(-c3cc(NC(=O)Cc4ccccc4)ccc3Cl)nc2c1,1 (inactive),0 (inactive),0 (inactive),0.227 (inactive),0.25 (inactive),0.236 (inactive),
CCCCCCCCCCCCCCCCOP(=O)([O-])OCC[N+](C)(C)C,0 (inactive),0 (inactive),0 (inactive),0.05 (inactive),0.243 (inactive),0.273 (inactive),
CCOc1ccc(-c2nc(NC(=O)CS(=O)(=O)c3ccccc3)sc2C)cc1,0 (inactive),0 (inactive),1 (inactive),0.1 (inactive),0.0811 (inactive),0.111 (inactive),
CCc1ccccc1-n1c(C)cn2c3c(=O)n(C(C(=O)OC)C(C)C)c(=O)n(C)c3nc12 (centres undefined),1 (inactive),0 (inactive),0 (inactive),0.15 (inactive),0.405 (inactive),0.636 (active),
CCCS(=O)(=O)N1CCC(CO)(Cc2ccccc2C(F)(F)F)CC1,2 (active),4 (active),4 (active),0.243 (inactive),0.278 (inactive),0.75 (active),
O=C(N[C@H](Cc1ccccc1)C(=O)Nc1ccccc1N1CCOCC1)c1cccs1,0 (inactive),0 (inactive),0 (inactive),0.2 (inactive),0.167 (inactive),0.188 (inactive),
CC(C)(C)n1nc(Cc2ccc(F)c(Cl)c2)c2c(N)ncnc21,0 (inactive),0 (inactive),0 (inactive),0.0811 (inactive),0.167 (inactive),0.188 (inactive),
O=C(Nc1nnc(-c2ccc(Cl)s2)o1)c1ccc(Cl)s1,2 (active),4 (active),4 (active),< 0 (inactive),< 0 (inactive),< 0 (inactive),
CO[C@@H](C(=O)N1Cc2[nH]nc(NC(=O)c3ccc(N4CCN(C)CC4)cc3)c2C1)c1ccccc1,0 (inactive),0 (inactive),0 (inactive),0.15 (inactive),0.243 (inactive),0.278 (inactive),
CCCCc1ccc(NC(=O)Nc2ccc(O[C@H]3CCCC[C@@H]3N(C)c3ccccc3)c(F)c2)cc1,0 (inactive),0 (inactive),0 (inactive),0.111 (inactive),0.312 (inactive),0.875 (active),
CC(=O)NCC1CN(c2ccc(-c3ccc(CO)cc3)c(F)c2)C(=O)O1 (centres undefined),0 (inactive),1 (inactive),0 (inactive),0.1 (inactive),0.111 (inactive),0.0625 (inactive),
O=C(C1CCN(c2nnc(-n3cccc3)s2)CC1)N1CCC(Cc2ccccc2)CC1,1 (inactive),1 (inactive),0 (inactive),0.0526 (inactive),0.111 (inactive),< 0 (inactive),
COc1cc(C2=NCCN2)ccc1-n1cc(-c2cccc(C3=NCCN3)c2)nn1,1 (inactive),0 (inactive),0 (inactive),0.243 (inactive),0.278 (inactive),0.5 (active),

Structure (SMILES),phenotypic severity score ([1]; 24 h),phenotypic severity score ([1]; 48 h),phenotypic severity score ([1]; 72 h),drug effect ([2]; 24 h),drug effect ([2]; 48 h),drug effect ([2]; 72 h),XTT viability [3]
CC(=O)N(CCN(C(=O)c1ccc(F)cc1)c1ccccc1)c1ccccc1,1 (inactive),0 (inactive),0 (inactive),0.1 (inactive),0.027 (inactive),0.0909 (inactive),
COc1nc2ccc(Br)cc2cc1[C@@H](c1ccccc1)[C@@](O)(CCN(C)C)c1cccc2ccccc12,2 (active),4 (active),4 (active),0.318 (inactive),0.8 (active),0.945 (active),
Nc1ncnc2c1c(-c1cnc3ccccc3c1)nn2CC1CCNCC1,0 (inactive),0 (inactive),0 (inactive),0.2 (inactive),0.278 (inactive),0.5 (active),
CCN(CC)CCCN1CCN(C(=O)c2cccc(-c3noc(C(F)(F)F)n3)c2)CC1,0 (inactive),0 (inactive),1 (inactive),0.2 (inactive),0.111 (inactive),0.25 (inactive),
CN1CCN(S(=O)(=O)c2ccc(-c3ccc4c(Nc5ccc6nn[nH]c6c5)ccnc4c3)cc2)CC1,0 (inactive),0 (inactive),0 (inactive),0.1 (inactive),0.135 (inactive),0.0909 (inactive),
FC(F)(F)c1nnc2ccc(Cl)nn12,1 (inactive),0 (inactive),0 (inactive),0.2 (inactive),0.189 (inactive),0.333 (inactive),
Cc1cc(C)cc(COc2ccc3c(C)c(CCC(=O)O)c(=O)oc3c2C)c1,1 (inactive),1 (inactive),0 (inactive),0.136 (inactive),0.2 (inactive),0.127 (inactive),
CN(C)CCNC(=O)N1CCCN(c2ncnc3cc(-c4ccccc4)sc23)CC1,0 (inactive),0 (inactive),0 (inactive),< 0 (inactive),0.2 (inactive),0.556 (active),
Cc1nc(-c2ccccn2)nc(N2CCC(Cc3ccccc3)C2)c1Cl (centres undefined),0 (inactive),0 (inactive),0 (inactive),0.15 (inactive),0.1 (inactive),0.333 (inactive),
COc1cccc(OCC(=O)c2ccc(Br)cc2)c1,0 (inactive),0 (inactive),0 (inactive),0.182 (inactive),0.2 (inactive),0.127 (inactive),
N#CCN(CCCCN1CCN(c2ccc(F)cc2)CC1)C(=O)OCc1ccccc1,0 (inactive),0 (inactive),0 (inactive),0.0811 (inactive),0.111 (inactive),0.125 (inactive),
O=C(NCc1nnc2n1CCCCC2)c1ccc(-c2ccc(F)cc2)o1,1 (inactive),0 (inactive),0 (inactive),0.136 (inactive),0.15 (inactive),0.182 (inactive),
c1ccc2c(c1)CN(CC1CC1)CC1(CCN(Cc3c[nH]c4cnccc34)CC1)O2,0 (inactive),0 (inactive),0 (inactive),< 0 (inactive),0.1 (inactive),0.211 (inactive),
Cc1cc(NC(=O)c2ccc(Oc3ccc(Cl)cc3O)o2)no1,0 (inactive),0 (inactive),0 (inactive),0.1 (inactive),< 0 (inactive),0.111 (inactive),
COc1cccc(CC(=O)N2CCC(n3c(C)nc4ccc(F)cc43)CC2)c1,1 (inactive),1 (inactive),1 (inactive),0.1 (inactive),0.405 (inactive),0.394 (inactive),116%
COC(=O)c1c(NC(=O)c2c(F)c(F)c(F)c(F)c2F)sc2c1CCCCC2,2 (active),4 (active),4 (active),1 (active),1 (active),1 (active),0.615%
O=C(Nc1c(O)cccc1-c1nc2c(C(=O)O)cccc2o1)c1cc(-c2ccccc2)on1,0 (inactive),0 (inactive),0 (inactive),0.05 (inactive),0.027 (inactive),0.0303 (inactive),80.2%
CCCCOC(=O)Nc1cc2nc(C3CCCCC3)[nH]c2cc1N1CCCC1,3 (active),4 (active),4 (active),0.15 (inactive),0.389 (inactive),0.562 (active),132%
Nc1cccnc1Nc1ccc(Cl)cc1,0 (inactive),0 (inactive),0 (inactive),0.15 (inactive),0.278 (inactive),0.375 (inactive),157%
